Assay [1] deals with Zika virus NS2B-NS3 protease (linked construct). Kind of assay: Primary screen NINDS Rhodamine qHTS for Zika virus inhibitors (AID 1347160). Note: nearly all actives have a fitted effect of over 55% in size. Note: potency is the fitted concentration of half-maximal effect. The note with it: purified NS2B-NS3 protease, Rhodamine110 substrate fluorescence; series mostly up to 57.1 µM. A digest of the protocol:
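Rhodamine110-peptide cleavage (1.5 µM substrate) by 25 nM linked NS2B-NS3 enzyme at pH 8.0 (Tris, Tween 20), after 15 min RT preincubation with compounds; 15-min fluorescence change normalized to controls and Hill-fitted.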
Background: Quantitative high-throughput screening tests each substance at several concentrations.

Assay [2] can be described thus: HPAF-II Cancer Cell Toxicity qHTS against the NCATS CANVASS Library (AID 1347346). Note: nearly all actives have a fitted effect of over 55% in size. Note: potency is the fitted concentration of half-maximal effect. The following applies: HPAF-II viability, CellTiter-Glo ATP luminescence, 72 h; series mostly up to 38.3 µM. A digest of the protocol: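 1000 HPAF-II cells/well; 4 h pre-incubation; 11-pnt compound titration; 72 h, 37 degrees C/5% CO2; CellTiter-Glo, 15 min RT; luminescence read.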

A short description of assay [3]: OV-SAHO Cancer Cell Toxicity qHTS against the NCATS CANVASS Library (AID 1347348). Note: nearly all actives have a fitted effect of over 55% in size. Note: potency is the fitted concentration of half-maximal effect. The following applies: OV-SAHO viability, CellTiter-Glo luminescence, 72 h; series mostly up to 38.3 µM. In a few lines:
(§1)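 Viability was assessed by adding CellTiter-Glo reagent to treated cultures and reading luminescence after 15min at room temperature. Treatment lasted 72 h at 37 degrees C/5% CO2, using an 11-point series on 1000 cells/well.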

The nature of assay [4]: U-118MG Cancer Cell Toxicity qHTS against the NCATS CANVASS Library (AID 1347351). Note: potency is the fitted concentration of half-maximal effect. The note with it: U-118MG viability, CellTiter-Glo luminescence, 72 h; series mostly up to 38.3 µM. A digest of the protocol:
as §1

Assay [5] is described as follows: COV-362 Cancer Cell Toxicity qHTS against the NCATS CANVASS Library (AID 1347352). Note: potency is the fitted concentration of half-maximal effect. The following applies: COV-362 viability, CellTiter-Glo luminescence, 72 h; series mostly up to 38.3 µM. In a few lines: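 1000 cells/well, 4 h pre-incubation 37 °C/5% CO2; 11-pnt titration; 72 h; CellTiter-Glo 15 min RT, luminescence.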
Assay [6] is described as follows: HEK293 18hr Apoptosis Induction qHTS against the NCATS CANVASS Library (AID 1347357). The following applies: HEK293 caspase-3/7 Caspase-Glo luminescence; series mostly up to 46.1 µM. A digest of the protocol: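 HEK293 cells (500 per well, DMEM with 10% FBS) were treated with natural products, incubated 18 hours at 37 degrees C, then caspase-3/7 activity was read by Caspase-Glo luminescence after 15 min at room temperature.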

The nature of assay [7]: HPAF-II 12hr Apoptosis Induction qHTS against the NCATS CANVASS Library (AID 1347358). The following applies: HPAF-II caspase-3/7 Caspase-Glo luminescence; series mostly up to 46.1 µM. A digest of the protocol:
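Caspase-Glo 3/7 luminescence (DEVD substrate) reports caspase activity in HPAF-II cells after 12 h compound treatment at 37 degrees C. Compounds were tested in an 11-point series. Doxorubicin served as control.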

Assay [8] is described as follows: HEK293 24hr Apoptosis Induction qHTS against the NCATS CANVASS Library (AID 1347359). The note with it: HEK293 caspase-3/7 activation, Caspase-Glo luminescence; series mostly up to 46.1 µM. A digest of the protocol: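 HEK293 cells (500/well, DMEM + 10% FBS) were exposed to compounds in an 11-point series for 24 hours at 37 degrees C, then caspase-3/7 activity was read by Caspase-Glo DEVD luciferase luminescence after 15 min.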

Assay [9] in a line: HPAF-II 18hr Apoptosis Induction qHTS against the NCATS CANVASS Library (AID 1347360). The note with it: HPAF-II caspase-3/7 luminescence; series mostly up to 46.1 µM. In a few lines: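 HPAF-II cells (500/well, DMEM + 10% FBS) were exposed to compounds for 18 hours at 37 degrees C. Caspase-3/7 activity was then read by Caspase-Glo 3/7 luminescence after 15 min at room temperature.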

Assay [10] is described as follows: HEK293 12hr Apoptosis Induction qHTS against the NCATS CANVASS Library (AID 1347361). The following applies: HEK293 caspase-3/7 Caspase-Glo luminescence; series mostly up to 46.1 µM. In a few lines:
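Read-out: Caspase-Glo 3/7 luminescence (DEVD substrate), 15 min RT. Preceded by 12 h compound exposure of HEK293, 500 cells/well, 11-pt qHTS titration; doxorubicin titration as control.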

Assay [11] deals with Luciferin 4-monooxygenase (Photinus pyralis) (UniProt P08659). The assay is described as follows: Firefly luciferase counterscreen qHTS: Assay Interference Panel against the NCATS CANVASS Library (AID 1347363). The note with it: purified firefly luciferase, luminescence inhibition, 5 min; series mostly up to 57.5 µM. A digest of the protocol: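 Purified P. pyralis luciferase was added to compounds (11-point series) preincubated 15 min at room temperature with substrate containing 0.013 mM D-luciferin and 0.013 mM ATP; luminescence was read after 5 min.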
Chain of Luciferin 4-monooxygenase (Photinus pyralis) (P08659 whole entry, looked up): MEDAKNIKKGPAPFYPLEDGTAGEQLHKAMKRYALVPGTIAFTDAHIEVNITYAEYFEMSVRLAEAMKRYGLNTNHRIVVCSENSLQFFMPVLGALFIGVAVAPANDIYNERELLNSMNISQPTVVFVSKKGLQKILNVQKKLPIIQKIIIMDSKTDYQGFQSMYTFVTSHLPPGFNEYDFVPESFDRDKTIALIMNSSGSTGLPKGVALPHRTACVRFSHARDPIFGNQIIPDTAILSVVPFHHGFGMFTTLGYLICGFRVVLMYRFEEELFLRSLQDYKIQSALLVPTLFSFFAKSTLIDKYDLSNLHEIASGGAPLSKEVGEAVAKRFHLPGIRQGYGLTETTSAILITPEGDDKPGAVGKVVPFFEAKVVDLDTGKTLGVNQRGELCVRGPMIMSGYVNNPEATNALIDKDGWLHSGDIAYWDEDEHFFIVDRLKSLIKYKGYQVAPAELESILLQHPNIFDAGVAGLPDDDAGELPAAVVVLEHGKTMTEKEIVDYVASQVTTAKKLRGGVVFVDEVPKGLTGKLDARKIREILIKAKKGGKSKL

The nature of assay [12]: qHTS for ATAD5 Antagonist screened against the NCATS CANVASS Library (AID 1347370).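 Note: HEK293T cells carrying an ATAD5 luciferase reporter co-treated with 10 µM 5-fluorouridine; nearly all actives have a fitted effect of over 65% in size.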 The following applies: HEK293T-ATAD5-luc, 5-FUrd stimulated, luminescence, 16 h; series mostly up to 46.1 µM. A digest of the protocol:
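HEK293T-ATAD5 luc reporter, 2000 cells/well; 5hr attach; cpd + 10 uM 5-FUrd; 16hr 37C, 5% CO2. Readouts: CellTiter-Fluor fluorescence (1hr), then Amplite luciferase luminescence (30min RT).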

Assay [13] can be described thus: J3T Cancer Cell Toxicity qHTS against the NCATS CANVASS Library (AID 1347371). Note: potency is the fitted concentration of half-maximal effect. The note with it: J3T dog glioma viability, ATP luminescence, 72 h; series mostly up to 46.1 µM. A digest of the protocol:
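Dog glioma J3T, 500 cells/well; cpd 11-pt qHTS; 72 hr, 37C/5% CO2; CellTiterGlo ATP luminescence readout.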

The nature of assay [14]: 10-beta competent E. coli microbial cell viability qHTS against the NCATS CANVASS Library (AID 1347376). The following applies: E. coli 10-beta viability, BacTiter-Glo ATP luminescence, overnight; series mostly up to 46.1 µM. In a few lines:
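Luminescence from BacTiter-Glo ATP detection served as the viability read-out; bacteria (0.2 OD) had been incubated overnight at 37C with pin-transferred compounds at 11 concentrations.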

The nature of assay [15]: qHTS for Inflammasome Signaling Inhibitors: IL-1-beta AlphaLISA screen against the NCATS CANVASS Library (AID 1347379).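 For Potency: secreted IL-1B measured as AlphaLISA emission at 615 nm; potency is the fitted concentration of half-maximal effect.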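 Note: human THP-1 cells primed with LPS then triggered with ATP.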 The following applies: THP-1 LPS/ATP, IL-1B AlphaLISA secretion, 16 h; series mostly up to 57.5 µM. In a few lines:
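THP-1, 1 hr compound pre-incubation, then LPS 250 ng/mL + ATP 1.25 mM (final); 16 hr total with compound; IL-1B AlphaLISA, ex 680/em 615 nm; 11-point qHTS, up to 57.5 uM final.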

Assay [16] in a line: Inflammasome Signaling qHTS Counterscreen: IL-1-beta AlphaLISA counterscreen against the NCATS CANVASS Library (AID 1347381).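 Note: cell-free check with purified IL-1β in medium and no THP-1 cells.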 The note with it: Purified IL-1beta AlphaLISA signal interference counterscreen; series mostly up to 57.5 µM. A digest of the protocol:
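Here, no cellular stimulation occurs; compounds in an 11-point series meet 4 pg purified IL-1-beta directly. Bead-based AlphaLISA detection follows (1 h acceptor/antibody, then 30 min donor, dark, room temperature), with excitation at 680 nm.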

The nature of assay [17]: Cytotoxicity qHTS for assessment of Hepg2 cells membrane integrity screened against the NCATS CANVASS Library (AID 1347387). The following applies: HepG2 LDH release (CytoTox-ONE) fluorescence, 5 h; series mostly up to 46.1 µM. A digest of the protocol: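 LDH release read by fluorescence (560 nm ex/590 nm em) after CytoTox-ONE addition and 10 min RT; signal tracks lysed cells. HepG2, 2000 cells/well, plated overnight; compound 5 hr, 37C, 5% CO2, final 0.59 nM - 46 uM, 11 points.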

A short description of assay [18]: Vero-766 cells viability qHTS against the NCATS CANVASS Library: Counterscreen for Zika virus inhibition assay (AID 1347394). Note: nearly all actives have a fitted effect of over 60% in size. Note: potency is the fitted concentration of half-maximal effect. The note with it: Vero 766 viability, CellTiter-Glo luminescence, 72 h; series mostly up to 46.1 µM. A digest of the protocol:
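Uninfected Vero 766 (African green monkey) cells, 1000/well, attached overnight, then exposed 72 h at 37C to compounds (11-point qHTS). Viability read by CellTiter-Glo luminescence; media-only wells served as 100% inhibition.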

A short description of assay [19]: MCF7 Cancer Cell Toxicity qHTS against the NCATS CANVASS Library (AID 1347369). The note with it: MCF7 viability, ATP luminescence (CellTiter-Glo), 72 h; series mostly up to 46 µM. A digest of the protocol: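 MCF7, 500 cells/well; cpds 11-pt qHTS; 72 hr, 37C/5% CO2; CellTiterGlo ATP luminescence.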
For assay [20], the target named is Nuclear receptor subfamily 1 group I member 3 (Homo sapiens) (UniProt Q14994). Kind of assay: qHTS for Constitutive Androstane Receptor (CAR) Antagonist screened against the NCATS CANVASS Library (AID 1347372). Note: potency is the fitted concentration of half-maximal effect. The note with it: HepG2-hCAR-CYP2B6 luciferase, CITCO-stimulated antagonist mode; series mostly up to 46.1 µM. A digest of the protocol: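 Cells were seeded and left 4hr to attach, then received compound at 11 concentrations and 50 nM CITCO. Following 24hr incubation, fluorescence viability and luciferase luminescence were read sequentially.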
Chain of Nuclear receptor subfamily 1 group I member 3 (Homo sapiens) (Q14994 whole entry, looked up): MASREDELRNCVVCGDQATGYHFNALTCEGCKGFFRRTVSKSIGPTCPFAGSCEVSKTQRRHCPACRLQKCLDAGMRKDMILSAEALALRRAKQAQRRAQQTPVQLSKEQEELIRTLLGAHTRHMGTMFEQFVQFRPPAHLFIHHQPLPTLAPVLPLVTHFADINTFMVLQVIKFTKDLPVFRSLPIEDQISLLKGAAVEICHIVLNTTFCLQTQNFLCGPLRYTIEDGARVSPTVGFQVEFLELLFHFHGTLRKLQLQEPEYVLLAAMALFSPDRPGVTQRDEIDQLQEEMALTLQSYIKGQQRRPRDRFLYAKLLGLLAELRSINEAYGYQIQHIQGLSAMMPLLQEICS

The structures appear in SMILES notation. Unmarked numbers belong to inactive results. Inconclusive results are not listed. Active and inactive are the calls of the source. Calls come from the whole dose curve; as a rule, active = well fitted curve in the direction sought with a large enough effect; inconclusive = small, poorly fitted or top-dose-only effect, or another doubt; inactive = no such curve, though single readings can be large; an effect the other way counts as inactive or inconclusive.

As for `CCCCCCCCC[C@@H]1C[C@@H]2CC[C@H]3[C@@H](C(=O)OCCCCN=C(N)N)[C@@H](C)N=C(N1)N23`, the Potency entry in [1], in assay [6], in assay [7], in assay [8], in [9] and in assay [10] was “inactive” each time. Further, the Potency result in assay [11], in assay [12] and in assay [18] was “inactive” throughout. Besides, the Potency in assay [2] was 14.7 µM (active); in assay [3], 9.2 µM (active); in assay [4] it was 11.6 µM (active); in [5] it was 13 µM (active); in assay [13] it was 11.5 µM (active); in assay [15], 21.2 µM (active). In addition, the result in assay [14], in [16] and in assay [17] was inactive.

`O=c1cc(-c2ccc(O)cc2)oc2c([C@@H]3OC(CO)[C@H](O)[C@@H](O)[C@H]3O)c(O)cc(O)c12` (stereo not given in full): the Potency in [1] is 17.5 µM (active). Moreover, the Potency result in assay [2], in assay [3], in assay [4], in assay [5], in assay [6] and in assay [7] was “inactive” throughout. For the same molecule, the Potency entry in [8], in assay [9], in assay [10], in assay [11], in [19] and in assay [12] was “inactive” throughout. Also, the Potency result in [13], in assay [20], in [15] and in assay [18] was “inactive” each time. Further, the call in assay [14], in [16] and in assay [17] was inactive.

For `C=C1C(=O)C[C@H]2C[C@@H]1[C@]2(C)CCC=C(C)C`, in assay [1], the Potency was 17.5 µM (active). The Potency result in assay [2], in [3], in assay [4], in assay [5], in assay [6] and in [7] was “inactive” each time. Besides, the Potency entry in [8], in assay [9], in assay [10], in [11], in assay [19] and in assay [12] was “inactive” throughout. The Potency entry in assay [13], in assay [20], in assay [15] and in assay [18] was “inactive” throughout. Besides, the molecule was called inactive in assay [14], in assay [16] and in assay [17].

Consider `COc1ccc2cc(NC(=O)C3=NO[C@H]4[C@H](O)C=C[C@@H](Cl)[C@@]4(O)C3)c(=O)oc2c1OC`, for which the Potency in assay [1] is 49.3 µM (active). Also, the Potency result in [2], in [3], in [4], in assay [5], in [6] and in assay [7] was “inactive” each time. Also, the Potency entry in assay [8], in [9], in assay [10], in assay [11], in assay [19] and in [13] was “inactive” throughout. Besides, the Potency result in [20], in [15] and in assay [18] was “inactive” throughout. Also, the molecule was called inactive in assay [14], in assay [16] and in [17].

Take `C[C@@H](O)[C@H]1OC(=O)C=C2[C@]3(C)[C@H]4[C@H](OC(=O)[C@@]4(C)[C@@H](O)[C@H]4O[C@H]43)[C@H]3O[C@@]231`: the Potency entry in assay [1], in assay [6], in [7], in assay [8], in assay [9] and in assay [10] was “inactive” in each case. The Potency entry in assay [11] and in assay [12] was “inactive” in each case. The Potency in assay [2] was 3.35 µM (active); in [3], 1.33 µM (active); in assay [5], 1.88 µM (active); in [13] it was 3.32 µM (active); in [20], 5.24 µM (active); in assay [15], 12.2 µM (active). The Potency in assay [18] was 9.33 µM (active). Moreover, the molecule was called inactive in [14], in assay [16] and in assay [17].

Source of the values: PubChem BioAssay (NCATS).
